The results in this text go back to PubChem BioAssay (Tox21).

SMILES strings stand for the structures. Values without a mark were called inactive. Records with an inconclusive call do not appear. Calls of active or inactive are those of the source. Unless noted, calls follow the shape of the dose curve; as a rule, active = well fitted curve in the direction sought with a large enough effect in the repeat runs; inconclusive = weak or mixed curves; inactive = no such curve, though single readings can be large; an effect the other way counts as inactive or inconclusive.

The nature of experiment [1]: qHTS assay to identify small molecule antagonists of the estrogen related receptor (ERR) signaling pathway from Tox21 library - cell viability counter screen (AID 1224834). Also: nearly all actives have a fitted effect of over 30% in size. Also: potency is read from the fitted curve at half-maximal effect. In outline: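 Cytotoxicity of test substances is gauged in the same ERR cells used for the antagonist screen, after 17.5 h of compound treatment at 37 C, by CellTiter-Fluor fluorescence measured after 30 min.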

In experiment [2] the target is Luciferin 4-monooxygenase (Photinus pyralis) (UniProt P08659). The experiment can be described thus: qHTS assay to identify small molecule inhibitors of firefly luciferase (AID 1224835). Also: nearly all actives have a fitted effect of over 25% in size. Also: potency is read from the fitted curve at half-maximal effect. In outline: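 Inhibition of purified Photinus luciferase is measured by luminescence. Substrate levels (D-luciferin, ATP) sit at their KM values. Each compound is tested in a concentration series.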
In general terms: qHTS replaces the single test concentration by a dilution series.

Experiment [3] is described as follows: qHTS assay to identify small molecule agonists of the constitutive androstane receptor (CAR) signaling pathway - cell viability counter screen (AID 1224836). Also: nearly all actives have a fitted effect of over 45% in size. Also: potency is read from the fitted curve at half-maximal effect. In outline: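 Using CellTiter-Fluor, viability of HepG2 cells harbouring hCAR and CYP2B6-2.2kb was measured following 23 h incubation with a 15-concentration compound series plus PK11195 (0.75 uM final).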

Experiment [4] is described as follows: qHTS assay to identify small molecule antagonists of the constitutive androstane receptor (CAR) signaling pathway - cell viability counter screen (AID 1224837). Also: nearly all actives have a fitted effect of over 45% in size. Also: potency is read from the fitted curve at half-maximal effect. In short, it runs like this: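 Multiplexed cytotoxicity read-out for the CAR antagonist screen: double-stable HepG2-CYP2B6-hCAR cells co-treated with 50 nM CITCO (final) and compound over 15 concentrations, incubated 23 hr, then assessed by CellTiter-Fluor fluorescence.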

The target in experiment [5] is Nuclear receptor subfamily 1 group I member 3 (Homo sapiens) (UniProt Q14994). The experiment can be described thus: qHTS assay to identify small molecule antagonists of the constitutive androstane receptor (CAR) signaling pathway (AID 1224838). Also: nearly all actives have a fitted effect of over 40% in size. In outline:
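Compounds were titrated across 15 concentrations onto HepG2 cells double-stably expressing hCAR and a CYP2B6-2.2kb reporter, together with 50 nM CITCO (final). After 24 h at 37 C, luciferase activity was measured by luminescence.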

Experiment [6] has the same target. The experiment can be described thus: qHTS assay to identify small molecule agonists of the constitutive androstane receptor (CAR) signaling pathway (AID 1224839). Also: nearly all actives have a fitted effect of over 15% in size. Also: potency is read from the fitted curve at half-maximal effect.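 As to activation: HepG2 cells stably carrying human CAR and a CYP2B6 luciferase reporter.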 In short, it runs like this: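 Double-stable HepG2 cells (hCAR, CYP2B6-2.2kb) seeded 4 h before compound addition. Exposure 24 h with 0.75 uM PK11195 final. Luciferase detected by ONE-Glo.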
Experiment [7] can be described thus: qHTS assay to identify small molecule antagonists of the estrogen related receptor signaling pathway with the pleiotropic PPARgamma coactivator (PGC) from Tox21 10K library - cell viability counter screen (AID 1224840; active = well fitted cell-killing curve with a large enough effect in the repeat runs, not every such curve was filed as active; also: nearly all actives have a fitted effect of over 40% in size; also: potency is read from the fitted curve at half-maximal effect). In outline:
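Step one, plate 2,000 PGC/ERR cells per well; step two, incubate 6 h at 37 C/5% CO2; step three, pin-transfer compounds; step four, incubate 17.5 h; step five, add CellTiter-Fluor and read fluorescence after 30 min.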

A short description of experiment [8]: qHTS assay to identify small molecule antagonists of the estrogen related receptor signaling pathway with the pleiotropic PPARgamma coactivator (PGC) from Tox21 10K library (AID 1224841; call rule not given here; also: actives are mostly falling curves and most rising ones were filed inactive; nearly all actives have a fitted effect of over 50% in size; also: potency is read from the fitted curve at half-maximal effect). In short, it runs like this:
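Antagonism in this quantitative HTS is taken from loss of luciferase signal in PGC/ERR cells. Cells (2,000/well) are treated with compounds in DMSO after a 6 h settling period and read by One-Glo luminescence after 18 h.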

Experiment [9] in a line: qHTS assay to identify small molecule agonists of the estrogen related receptor signaling pathway with the pleiotropic PPARgamma coactivator (PGC) from Tox21 10K library (AID 1224842). Also: nearly all actives have a fitted effect of over 15% in size. In short, it runs like this:
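Luminescence from One-Glo (30 min, room temperature) measured after PGC/ERR cells had 18 h at 37 C with pinned compound (23 nL in DMSO). Cells had been seeded at 2,000 per well and pre-incubated 6 h.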

Experiment [10] can be described thus: qHTS assay to identify small molecule agonists of the hypoxia (HIF-1) signaling pathway - cell viability counter screen (AID 1224844; calls by dose curve; also: nearly all actives have a fitted effect of over 50% in size; also: potency is read from the fitted curve at half-maximal effect). In outline:
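Tox21 10K compounds were added to HRE-bla ME-180 cells (0.5% dialyzed FBS) and incubated 17 hrs at 37C; ATP-based CellTiter-Glo luminescence then reported cell viability in the same wells.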

A short description of experiment [11]: qHTS assay to identify small molecule agonists of H2AX (AID 1224845; active = well fitted activation curve with a large enough effect in the signal ratio in the repeat runs, not every such curve was filed as active; the % refers to the signal ratio). In outline:
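Phospho-H2AX Ser139 measured by HTRF (ex 320 nm; em 665 and 620 nm) after 24 hr antibody incubation. Compounds, 15 concentrations, 0.76% DMSO, were applied to CHO-K1 cells for 3hr at 37C before lysis.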

The nature of experiment [12]: qHTS assay to identify small molecule agonists of H2AX - cell viability counter screen (AID 1224847; calls by dose curve; also: nearly all actives have a fitted effect of over 30% in size; also: potency is read from the fitted curve at half-maximal effect). In outline:
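Quantitative HTS viability measurement: CHO-K1 wild-type cells in serum (10% FBS) medium, short 3 hr drug exposure at 37C with 0.76% DMSO, CellTiter-Glo luminescent detection.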

Experiment [13] is described as follows: qHTS assay to identify small molecule antagonists of the estrogen related receptor (ERR) signaling pathway from Tox21 library (AID 1224848). Also: nearly all actives have a fitted effect of over 50% in size. Also: potency is read from the fitted curve at half-maximal effect. In short, it runs like this:
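Antagonist-mode screen of the Tox21 10K library in an NTP-provided ERR reporter cell line; 18 h compound exposure at 37 C, luminescence measured with ONE-Glo.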

A short description of experiment [14]: qHTS assay to identify small molecule agonists of the estrogen related receptor (ERR) signaling pathway from Tox21 library (AID 1224849; calls by dose curve; also: nearly all actives have a fitted effect of over 15% in size). The following applies: ERR reporter cell line, ONE-Glo luciferase, 18 h; at 92.4 µM (top of the series) unless noted. In outline: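 Agonist signal is luciferase luminescence from an ERR reporter cell line treated 18 h at 37 C with DMSO-dissolved compounds, read 30 min after ONE-Glo addition at room temperature.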

Experiment [15] can be described thus: qHTS RealTime-Glo MT Cell Viability Assay in HepG2 cells - 24 hour (AID 1224867). Also: nearly all actives have a fitted effect of over 50% in size. In outline:
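HepG2 cells (600/well) were dispensed with RealTime-Glo reagents, incubated 5 h at 37 °C, then treated with compounds in DMSO for up to 40 h. Nonlytic NanoLuc luminescence reflecting viable cells was read at each stated time point.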

For experiment [16], the target named is Thyrotropin receptor (Homo sapiens) (UniProt P16473). The experiment can be described thus: qHTS assay to identify small molecule agonists of the thyroid stimulating hormone receptor (TSHR) signaling pathway (AID 1224843; calls by dose curve; also: nearly all actives have a fitted effect of over 45% in size). In outline: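 Screening of the Tox21 10K collection used HEK293 cells engineered with TSHR at 800 cells per well. After a 30-min room-temperature compound exposure, HTRF cAMP reagents were added and fluorescence recorded 1 h later.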

Experiment [17] in a line: qHTS assay to identify small molecule agonists of the hypoxia (HIF-1) signaling pathway (AID 1224846; active = well fitted activation curve with a large enough effect in the signal ratio in the repeat runs, not every such curve was filed as active; the % refers to the signal ratio). In outline:
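Steps: seed ME-180 HRE-bla cells (2,000/well, 0.5% dialyzed FBS); incubate 5 hrs at 37C; pin-transfer compounds or DMSO; incubate 17 hrs; add LiveBLAzer B/G substrate CCF4-AM; measure reporter activation by FRET.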

A short description of experiment [18]: qHTS RealTime-Glo MT Cell Viability Assay in HEK293 cells - 32 hour (AID 1224868). In outline:
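HEK293 cells seeded with NanoLuc/prosubstrate reagent, rested 5 h at 37 C, then dosed and kept at 37 C up to 40 h. Nonlytic real-time luminescence from viable cells read at 0, 8, 16, 24, 32 and 40 h.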

A short description of experiment [19]: A CellTox Green Cytotoxicity Assay to monitor cytotoxicity in HEK293 cells - 0 hour (AID 1224869). Also: nearly all actives have a fitted effect of over 50% in size. In outline:
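Cytotoxicity was tracked continuously in HEK293 cells by a DNA-binding dye excluded from viable cells. Compounds were transferred in DMSO 5 h after seeding; fluorescence was recorded at intervals up to 40 h.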

The nature of experiment [20]: qHTS assay to identify small molecule agonists of the estrogen related receptor signaling pathway with the pleiotropic PPARgamma coactivator (PGC) (AID 1224823). In outline: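 PGC/ERR reporter cells seeded 6 h, then exposed to compounds (23 nL in DMSO) for 18 h at 37 C. One-Glo luciferase luminescence read after 30 min at room temperature.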
% is scaled to controls: 0 for no effect and ±100 for the full control effect.

Chain of Thyrotropin receptor (Homo sapiens) (P16473 whole entry, looked up): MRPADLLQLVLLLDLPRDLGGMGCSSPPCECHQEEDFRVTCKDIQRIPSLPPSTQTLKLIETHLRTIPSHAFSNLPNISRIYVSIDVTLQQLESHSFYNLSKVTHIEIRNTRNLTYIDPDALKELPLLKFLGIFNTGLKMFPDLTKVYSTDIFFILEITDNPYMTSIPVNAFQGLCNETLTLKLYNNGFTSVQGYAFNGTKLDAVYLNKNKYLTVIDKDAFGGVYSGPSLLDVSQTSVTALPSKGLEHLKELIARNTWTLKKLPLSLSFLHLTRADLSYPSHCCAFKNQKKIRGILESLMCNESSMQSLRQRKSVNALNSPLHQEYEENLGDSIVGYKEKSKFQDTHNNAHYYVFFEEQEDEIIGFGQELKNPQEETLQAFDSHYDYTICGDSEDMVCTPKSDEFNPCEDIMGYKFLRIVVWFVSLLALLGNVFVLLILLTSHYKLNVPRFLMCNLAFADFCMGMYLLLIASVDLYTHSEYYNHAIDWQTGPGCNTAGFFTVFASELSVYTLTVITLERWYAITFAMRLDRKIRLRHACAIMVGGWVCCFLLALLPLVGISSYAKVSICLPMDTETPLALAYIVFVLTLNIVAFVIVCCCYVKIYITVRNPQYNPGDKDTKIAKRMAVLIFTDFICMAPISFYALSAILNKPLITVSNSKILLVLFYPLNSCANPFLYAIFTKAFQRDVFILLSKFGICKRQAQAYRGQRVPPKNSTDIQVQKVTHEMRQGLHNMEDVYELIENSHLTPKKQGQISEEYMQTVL
Chain of Nuclear receptor subfamily 1 group I member 3 (Homo sapiens) (Q14994 whole entry, looked up): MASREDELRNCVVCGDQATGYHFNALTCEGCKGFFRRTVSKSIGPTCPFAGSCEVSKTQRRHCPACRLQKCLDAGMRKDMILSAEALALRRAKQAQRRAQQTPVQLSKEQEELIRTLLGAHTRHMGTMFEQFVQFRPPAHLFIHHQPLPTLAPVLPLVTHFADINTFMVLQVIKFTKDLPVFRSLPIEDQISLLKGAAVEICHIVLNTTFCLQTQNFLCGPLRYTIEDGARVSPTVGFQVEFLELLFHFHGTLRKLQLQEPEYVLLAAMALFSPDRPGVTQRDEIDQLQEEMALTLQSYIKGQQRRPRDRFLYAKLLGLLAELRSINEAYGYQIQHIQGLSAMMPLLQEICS
Chain of Luciferin 4-monooxygenase (Photinus pyralis) (P08659 whole entry, looked up): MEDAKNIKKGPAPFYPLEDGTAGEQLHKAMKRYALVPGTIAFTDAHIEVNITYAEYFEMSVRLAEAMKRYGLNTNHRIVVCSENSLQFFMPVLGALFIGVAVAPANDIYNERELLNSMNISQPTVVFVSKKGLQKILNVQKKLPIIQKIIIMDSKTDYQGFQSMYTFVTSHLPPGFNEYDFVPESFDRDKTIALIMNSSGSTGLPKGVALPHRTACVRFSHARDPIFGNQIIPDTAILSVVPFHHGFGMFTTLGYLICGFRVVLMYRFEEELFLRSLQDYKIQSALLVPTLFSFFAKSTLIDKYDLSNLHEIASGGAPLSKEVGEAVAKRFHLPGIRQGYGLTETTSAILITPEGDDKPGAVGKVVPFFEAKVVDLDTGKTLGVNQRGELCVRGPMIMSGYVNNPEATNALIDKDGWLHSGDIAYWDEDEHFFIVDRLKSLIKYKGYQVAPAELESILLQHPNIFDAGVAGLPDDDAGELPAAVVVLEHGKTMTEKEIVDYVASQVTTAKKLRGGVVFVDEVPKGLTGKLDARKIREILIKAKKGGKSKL

With `O=[N+]([O-])c1ccc(F)c([N+](=O)[O-])c1`, the Potency in experiment [1] is 34.7 µM (active); in experiment [3], 34.7 µM (active); in experiment [4], 34.7 µM (active); in [7] it was 55 µM (active); in experiment [8], 49 µM (active); in experiment [10], 12.4 µM (active). The Potency is 57.2 µM (active) in experiment [12] and 43.7 µM (active) in experiment [13]. Also, the Potency entry in experiment [2], in [5], in [6], in experiment [9], in experiment [11] and in [15] was “inactive” in each case. Besides, in [14], the activity change, positive = activation was -38.2%.

For `C=CC(=O)OCC(C)O` (stereo not given), the Potency result in experiment [1], in [2], in experiment [3], in [4], in [5] and in experiment [6] was “inactive” each time. Besides, the Potency result in experiment [7], in [8], in [9], in [16], in experiment [11] and in experiment [12] was “inactive” throughout. Moreover, the Potency result in experiment [13] and in [15] was “inactive” each time.

On to `COC1=CC(=O)O[C@@H](CCc2ccccc2)C1`, for which the Potency result in [1], in [2], in [3], in experiment [4], in [5] and in [7] was “inactive” throughout. The Potency entry in [8], in experiment [9], in experiment [16], in experiment [11], in [12] and in experiment [15] was “inactive” throughout. Moreover, the Potency result in experiment [18] and in [19] was “inactive” in each case. In addition, the Potency in [6] is 56.7 µM (active). In addition, the compound was called inactive in [17]. The activity change, positive = activation in experiment [14] is -29.7%.

As to `ClP(Cl)(Cl)(Cl)Cl`, the Potency entry in experiment [1], in experiment [3], in experiment [4], in [5], in experiment [6] and in [7] was “inactive” each time. The Potency result in [9], in experiment [16], in [10], in experiment [12], in experiment [13] and in [19] was “inactive” in each case. The Potency in experiment [2] was 31.9 µM (active). Further, in experiment [17], the call was inactive. Also, the activity change, positive = activation in experiment [14] is 0.0891%.

Take `COCCOCCO`: the compound was classed as inactive in experiment [20]. The Potency entry in [1], in [2], in experiment [3], in experiment [4], in [6] and in experiment [7] was “inactive” throughout. In addition, the Potency entry in experiment [8], in experiment [9], in [13], in experiment [15], in experiment [18] and in experiment [19] was “inactive” each time. In addition, in experiment [14], the activity change, positive = activation is 18.2% (active).

As for `Sc1ccccc1Cl`, the Potency result in experiment [1], in [2], in [3], in experiment [4], in experiment [5] and in experiment [6] was “inactive” in each case. Further, the Potency result in experiment [7], in experiment [8], in experiment [9], in experiment [16], in experiment [10] and in experiment [11] was “inactive” each time. Besides, the Potency result in experiment [12], in [13], in experiment [15], in [18] and in experiment [19] was “inactive” in each case. In addition, the outcome in experiment [17] was inactive. The activity change, positive = activation in experiment [14] was 1.99% [at 42.5 µM].

As to `Cc1ccccc1CCl`, the Potency entry in experiment [1], in experiment [2], in experiment [3], in [4], in experiment [5] and in experiment [6] was “inactive” throughout. Besides, the Potency result in experiment [7], in experiment [8], in [9], in experiment [10], in [11] and in experiment [12] was “inactive” each time. Also, the Potency entry in [13], in [15], in experiment [18] and in experiment [19] was “inactive” throughout. The call in experiment [17] was inactive. Moreover, the activity change, positive = activation in experiment [14] is 7.48%.

On to `N#C/C(N)=C(/N)C#N`, for which the Potency entry in [1], in [2], in experiment [3], in [4], in experiment [5] and in [6] was “inactive” throughout. Moreover, the Potency result in experiment [7], in experiment [8], in [9], in experiment [16], in experiment [10] and in [12] was “inactive” in each case. The Potency result in experiment [13], in [15], in experiment [18] and in [19] was “inactive” in each case. Further, the outcome in [17] was inactive. Also, in experiment [14], the activity change, positive = activation is 0.178%.
